Measured values published in PubChem BioAssay (EPA / NIEHS).
Inconclusive results are not listed. Activity calls are given as the source filed them. Rule for the calls, unless noted: active = hit-call score of the fitted dose curve at least 0.9, where 1 is the maximum; inactive = score below 0.9.

Experiments:
[1] = APR_HepG2_CellCycleArrest_1hr: Apredica 1-hour HepG2 Assay for Cell Cycle Arrest (AID 2282666); conditions: high-content imaging, actives raise or lower the signal
Procedure, shortened: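 Cell cycle arrest scored from nuclear DNA content (Hoechst 33342) using high-content imaging of fixed HepG2 cells after 1 h treatment across 0.39–200 uM, in duplicate. Gain or loss fitted relative to 0.5% DMSO.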

[2] = APR_HepG2_MicrotubuleCSK_1hr: Apredica 1-hour HepG2 Assay for Microtubule CSK Stabilty (AID 2282669); conditions: HepG2 microtubule cytoskeleton imaging, actives raise or lower the signal
Procedure, shortened: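 Alpha-tubulin immunofluorescence, imaged by automated high-content microscopy with Hoechst nuclear segmentation, measured cytoskeletal change after 1 h dosing of HepG2 at 0.39–200 uM in 0.5% DMSO. Activity fitted in both directions relative to DMSO.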

[3] = APR_HepG2_NuclearSize_1hr: Apredica 1-hour HepG2 Assay for Nuclear Size (AID 2282670); conditions: high-content imaging, actives raise or lower the signal
Procedure, shortened: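 Nuclear size measured by high-content imaging of Hoechst 33342 nuclear stain after formaldehyde fixation; human HepG2 line exposed 1 hr to compounds at 0.39–200 uM in 0.5% DMSO, with bidirectional curve fitting relative to DMSO.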

[4] = APR_HepG2_P-H2AX_1hr: Apredica 1-hour HepG2 Assay for H2AX Phosphorylation (AID 2282673); conditions: high-content imaging, actives raise or lower the signal
Procedure, shortened: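 Phospho-H2A.x immunofluorescence (1:200, FITC secondary) plus Hoechst nuclear stain, quantified by high-content imaging in HepG2 after 1 hr compound exposure. Ten concentrations, 0.39 to 200 uM, in duplicate with 0.5% DMSO; fit both directions against DMSO.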

[5] = APR_HepG2_MitoMass_1hr: Apredica 1-hour HepG2 Assay for Mitochondrial Mass (AID 2282674); conditions: high-content imaging, actives raise or lower the signal
Procedure, shortened: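 Mitochondrial mass is taken from MitoTracker Red CMXRos (250 nM, 30 min, pre-fixation) fluorescence imaged at 20x in HepG2 cells. Exposure lasted 1 hr across ten concentrations, 0.39 to 200 uM, 0.5% DMSO; DMSO baseline, bidirectional fitting.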

[6] = APR_HepG2_CellCycleArrest_24hr: Apredica 24-hour HepG2 Assay for Cell Cycle Arrest (AID 2282905); conditions: imaging, actives raise or lower the signal;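 note: cell cycle arrest scored as ratio of 2N to 4N nuclear DNA content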
Procedure, shortened: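 Readout: Hoechst 33342 nuclear DNA content by high-content fluorescent imaging, six images/well, 20x. Human HepG2 liver cells, 24 hr compound exposure, 0.39–200 uM, final DMSO 0.5% v/v. Gain or loss fitted relative to DMSO baseline.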

[7] = APR_HepG2_StressKinase_1hr: Apredica 1-hour HepG2 Assay for Stress Kinase (AID 2282906); conditions: HepG2 stress kinase (phospho-c-Jun) imaging, actives raise or lower the signal
Procedure, shortened: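 High-content imaging of phospho-c-Jun immunostaining (with Hoechst nuclear identification) after a 1 h exposure of HepG2 cells to 10 concentrations from 0.39 to 200 uM, final DMSO 0.5%. Fitted bidirectionally against DMSO.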

[8] = APR_HepG2_NuclearSize_24hr: Apredica 24-hour HepG2 Assay for Nuclear Size (AID 2282907); conditions: high-content imaging, actives raise or lower the signal
Procedure, shortened: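 Read-out: nuclear diameter from Hoechst 33342 (2 ug/mL) imaging of fixed HepG2 cells, 20x, six fields/well. Compounds ran at 0.39–200 uM for 24 hr, 0.5% DMSO final. Gain or loss was fitted bidirectionally relative to the DMSO baseline.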

[9] = APR_HepG2_CellLoss_24hr: Apredica 24-hour HepG2 Assay for Cell Loss (AID 2282908); conditions: high-content imaging
Procedure, shortened: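 Read-out: Hoechst 33342-stained nuclei counted by automated fluorescence imaging after formaldehyde fixation and Triton permeabilization. Ten concentrations, 0.39 to 200 uM, duplicate wells, 0.5% DMSO final. Gain or loss of signal fitted relative to DMSO baseline.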

[10] = APR_HepG2_MicrotubuleCSK_24hr: Apredica 24-hour HepG2 Assay for Microtubule CSK Stabilty (AID 2282909); conditions: HepG2 microtubule cytoskeleton imaging, actives raise or lower the signal
Procedure, shortened: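 Read-out: alpha-tubulin immunofluorescence intensity by automated high-content imaging of fixed HepG2 cells after 24 h compound treatment. Ten concentrations, 0.39 to 200 uM, in duplicate; DMSO 0.5% v/v. Taxol positive control; DMSO-normalized bidirectional curve fitting.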

[11] = APR_HepG2_MitoticArrest_24hr: Apredica 24-hour HepG2 Assay for Mitotic Arrest (AID 2282910); conditions: high-content imaging, actives raise or lower the signal
Procedure, shortened: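 High-content imaging of fixed HepG2 cells labeled with Hoechst 33342 and anti-phospho-histone H3, after 24 h treatment. Ten concentrations 0.39 to 200 uM in duplicate, final DMSO 0.5%; changes fitted both directions relative to DMSO.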

[12] = APR_HepG2_MitoMembPot_24hr: Apredica 24-hour HepG2 Assay for Mitochondrial Membrane Potential (AID 2282911); conditions: imaging, actives raise or lower the signal
Procedure, shortened: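 HepG2 cells exposed 24 h to 0.39–200 uM compounds in duplicate, 0.5% v/v DMSO final. MitoTracker Red CMXRos 250 nM loaded 30 min before formaldehyde fixation; high-content imaging at 20x, bidirectional fit versus DMSO.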

[13] = APR_HepG2_MitoMass_24hr: Apredica 24-hour HepG2 Assay for Mitochondrial Mass (AID 2282912); conditions: high-content imaging, actives raise or lower the signal
Procedure, shortened: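 HepG2, 24 hr dosing, 10 concentrations 0.39–200 uM in duplicate, DMSO 0.5% final. MitoTracker Red CMXRos 250 nM, 30 min pre-fix; 3.7% formaldehyde fix. Imaging-based fluorescence intensity; gain/loss fit vs DMSO baseline.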

[14] = APR_HepG2_p53Act_24hr: Apredica 24-hour HepG2 Assay for p53 Activation (AID 2282913); conditions: high-content imaging, actives raise or lower the signal;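 note: p53 protein immunofluorescence averaged per cell in HepG2 with Hoechst nuclei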
Procedure, shortened: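 HepG2 cells exposed 24 h to compounds at 0.39–200 uM in duplicate, 0.5% v/v DMSO final; fixed, permeabilized, stained with anti-p53 antibody and Hoechst 33342; fluorescence imaging; bidirectional curve fit versus DMSO.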

[15] = APR_HepG2_CellCycleArrest_72hr: Apredica 72-hour HepG2 Assay for Cell Cycle Arrest (AID 2282914); conditions: high-content imaging, actives raise or lower the signal
Procedure, shortened: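 HepG2 cells exposed 72 h in duplicate to 0.39–200 uM compound, 0.5% DMSO final. Formaldehyde-fixed, Hoechst 33342-stained nuclei imaged at 20x, six fields per well; DNA content per valid cell quantified by cell-cycle image analysis, bidirectional fit versus DMSO.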

[16] = ACEA_ER_80hr: ACEA Biosciences xCELLigence Real-Time Cell Analysis on Estrogen Receptor Agonism for Proliferation (AID 2282667; active = hit-call score of the fitted dose curve at least 0.9, where 1 is the maximum); conditions: T47D proliferation, impedance (xCELLigence), 80 h
Procedure, shortened: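 T-47D cells monitored by electrical impedance (xCELLigence) with compound present throughout; 80 h timepoint, positive-direction fitting versus DMSO. Eight-point 1:4 dilutions from 100 uM final, duplicate plates.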

[17] = APR_HepG2_CellLoss_1hr: Apredica 1-hour HepG2 Assay for Cell Loss (AID 2282668); conditions: high-content imaging;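 note: curves fitted both ways against DMSO so gain or loss of cells counts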
Procedure, shortened: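 Cell number comes from high-content imaging of Hoechst-labelled nuclei in fixed HepG2 cells. Cells were exposed for 1 h to ten concentrations from 0.39 to 200 uM in 0.5% DMSO. Gain or loss was fitted against DMSO controls.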

[18] = APR_HepG2_MitoMembPot_1hr: Apredica 1-hour HepG2 Assay for Mitochondrial Membrane Potential (AID 2282675); conditions: imaging, actives raise or lower the signal
Procedure, shortened: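 Mitochondrial membrane potential read as MitoTracker Red CMXRos intensity by automated imaging of fixed HepG2 cells. Dye at 250 nM for 30 min pre-fixation; compounds 0.39 to 200 uM for 1 hour, duplicate wells, 0.5% DMSO.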

[19] = APR_HepG2_MitoticArrest_1hr: Apredica 1-hour HepG2 Assay for Mitotic Arrest (AID 2282672); conditions: high-content imaging, actives raise or lower the signal
Procedure, shortened: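 Ten-point concentration series (0.39 to 200 uM, duplicates, 0.5% v/v DMSO) applied to human HepG2 liver cells for 1 hr. High-content imaging of phospho-histone H3 and Hoechst-stained nuclei after fixation and permeabilization; DMSO-normalised bidirectional fit.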

Measured: AC50

CCN(CC)C(=O)SCc1ccc(Cl)cc1
active: [12] 22.8 µM
not listed: [16] | [17] | [18] | [19]
inactive: all other assays above

O=[N+]([O-])/N=C1\NCCN1Cc1ccc(Cl)nc1
not listed: [3] | [5] | [14] | [17] | [18] | [19]
inactive: all other assays above

O=C(NC(=O)c1c(F)cccc1F)Nc1ccc(OC(F)(F)C(F)OC(F)(F)F)c(Cl)c1 (centres undefined)
not listed: [3] | [14] | [18] | [19]
inactive: all other assays above

OCCOc1ccccc1
not listed: [4] | [5] | [16] | [18] | [19]
inactive: all other assays above

COP(=S)(OC)Oc1ccc(SC)c(C)c1
active: [18] 59.1 µM | [15] 54.3 µM
not listed: [3] | [4] | [5] | [16] | [19]
inactive: all other assays above

CNC(=O)/C=C(\C)OP(=O)(OC)OC
not listed: [4] | [5] | [14] | [18] | [19]
inactive: all other assays above

O=C1c2ccccc2C(=O)N1SC(Cl)(Cl)Cl
not listed: [16] | [17] | [18]
inactive: all other assays above

CCOC1Oc2ccc(OS(C)(=O)=O)cc2C1(C)C (centres undefined)
not listed: [4] | [5] | [14] | [17] | [19]
inactive: all other assays above

COc1cc(OC)nc(NC(=O)NS(=O)(=O)c2cc(NC=O)ccc2C(=O)N(C)C)n1
not listed: [3] | [16] | [18] | [19]
inactive: all other assays above

Cc1[nH]c(=O)n(C(C)(C)C)c(=O)c1Cl
not listed: [3] | [4] | [5] | [14] | [17] | [18] | [19]
inactive: all other assays above

CC(C)OC(=O)Nc1cccc(Cl)c1
not listed: [3] | [4] | [5] | [16] | [18] | [19]
inactive: all other assays above

C#CCN1C(=O)COc2cc(F)c(N3C(=O)C4=C(CCCC4)C3=O)cc21
not listed: [3] | [5] | [14] | [17]
inactive: all other assays above

N#Cc1c(Cl)c(Cl)c(Cl)c(C#N)c1Cl
active: [17] 15.8 µM | [4] 3.46 µM | [7] 1.94 µM
not listed: [3] | [5] | [16] | [18] | [19]
inactive: all other assays above
